Experimental data: PubChem BioAssay

Assay: probe aLAP1 signal on lysate-treated microarray – cell lysate, small-molecule microarray, COS7 lysate, primary screen (AID 1124);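 further: lysate comes from COS7 cells expressing LAP1 and is applied at 0.3 µg/mL; score merges spot fluorescence near 667 nm with signal-to-noise over triplicate slides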
Details: probe aLAP1, fluorescence, higher = more signal

Structure (SMILES) | composite z-score
O=C(NCC(F)(F)F)[C@@H]1c2ccccc2C(=O)N(Cc2ccccc2Cl)[C@H]1c1ccc(CO)cc1 | 1.03
CCN1C(C)=C(C(=O)OC)[C@@H](c2ccccc2)N2C(=O)[C@](O)(C(=O)OC)[C@@H](c3ccccc3)C(C(=O)c3ccccc3)=C12 | 0.629
CC(=O)NCCCC[C@@H]1NC(=O)[C@H]2C[C@@H](C(=O)NCCCCCCN(C)C)[C@@H](c3cccc(OCCO)c3)N2C1=O | 1.09
CCC(=O)[C@]12O[C@@]3([C@@H]4C(=O)OCC[C@@H]41)N(Cc1ccccc1)C(C)=C(C(=O)OC)[C@@H](c1ccccc1)N3C2=O | -0.242
CCCCCCc1nc(-c2cc(C)c(OC)c(C)c2)cc2c1[Si](C(C)C)(C(C)C)O[C@H]2c1ccccc1 | -0.136
O=C1C2C=CC(C(O)C(c3ccccc3)c3ccccc3)N(Nc3ccc([N+](=O)[O-])cc3)C2C(=O)N1c1ccccc1 (configuration not stated) | 0.953
CC(=O)NCCCC[C@@H]1NC(=O)[C@@H]2C[C@H](C(=O)NCCCCCNC(=O)CS)[C@H](c3ccc(O)cc3)N2C1=O | -0.377
